The source made the active and inactive calls. How the source made its calls: active means hit-call score of the fitted dose curve at least 0.9, where 1 is the maximum; inactive means score below 0.9.
Target: Transcriptional activator Myb (Homo sapiens) (UniProt P10242)
Test: ATG_Myb_CIS: Attagene CIS-FACTORIAL HepG2 Assay for human Myeloblastosis (Myb) Proto-Oncogene Transcription Factor (AID 2282986)
Conditions: HepG2 Attagene CIS-FACTORIAL Myb reporter transcription; actives raise or lower the signal
Description: ATG_CIS is a cell-based, multiplexed-readout assay that uses HepG2, a human liver cell line, with measurements taken at 24 hours after chemical dosing in a 24-well plate.ATG_Myb_CIS is one of 52 assay component(s) measured or calculated from the ATG_CIS assay. It is designed to make measurements of mRNA induction, a form of inducible reporter, as detected with fluorescence intensity signals by Reverse transcription polymerase chain reaction (RT-PCR) and Capillary electrophoresis technology.Data from the assay component ATG_Myb_CIS was analyzed into 1 assay endpoint. This assay endpoint, ATG_Myb_CIS, was analyzed with bidirectional fitting relative to DMSO as the negative control and baseline of activity. Using a type of inducible reporter, measures of mRNA for gain or loss-of-signal activity can be used to understand the reporter gene at the transcription factor-level as they relate to the gene MYB. Furthermore, this assay endpoint can be referred to as a primary readout, because this assay has produced multiple assay endpoints where this one serves a reporter gene function. To generalize the intended target to other relatable targets, this assay endpoint is annotated to the dna binding intended target family, where the subfamily is MYB proteins.
Human liver HepG2 cells are transiently transfected with multiple reporter transcription units (MRTUs) in 6-well plates using FuGene 6 reagent (Roche; 3 ml FuGene/1 mg DNA). The MRTU constructs are regulated by a cis-regulating element (promoter). […] A major difference between the CIS and TRANS system is that in CIS activities of endogenous TFs are measured, whereas the TRANS assay evaluates changes in activities of exogenous, chimeric NR-Gal4 proteins. […] At the end of 24 hour incubation, total RNA was isolated using TriZol reagent (Invitrogen). The isolated RNA is then reverse-transcribed using oligo(dT) primer and Mo-MLV reverse transcriptase (Invitrogen) with DNAse I (Ambion) treatment for 30 min. The one-tenth of the produced cDNA was amplified by PCR using Taq DNA polymerase (Invitrogen) and two reporter sequence-specific primers. The PCR products were fluorescently labeled by primer extension with 6-arboxyfluorescein (6-FAM) 5'-labeled reporter sequence-specific primer (2 min at 95 C, 20 s at 68 C and 10 min at 72 C) and these products were digested with 5U of HpaI (New England Biolabs) for 2h at 37 C. The fragments were purified using Qiaquick PCR columns (Qiagen), analyzed on an ABI 3130xL genetic analyzer (Applied Biosystems) with peak positions identified by using a set of X-rhodamine (ROX)-labeled MapMarker1000 molecular weight standards (BioVentures). The raw capillary electrophoresis data was processed using Attagraph software (Attagene).

Chain of Transcriptional activator Myb (Homo sapiens) (P10242 whole entry, looked up): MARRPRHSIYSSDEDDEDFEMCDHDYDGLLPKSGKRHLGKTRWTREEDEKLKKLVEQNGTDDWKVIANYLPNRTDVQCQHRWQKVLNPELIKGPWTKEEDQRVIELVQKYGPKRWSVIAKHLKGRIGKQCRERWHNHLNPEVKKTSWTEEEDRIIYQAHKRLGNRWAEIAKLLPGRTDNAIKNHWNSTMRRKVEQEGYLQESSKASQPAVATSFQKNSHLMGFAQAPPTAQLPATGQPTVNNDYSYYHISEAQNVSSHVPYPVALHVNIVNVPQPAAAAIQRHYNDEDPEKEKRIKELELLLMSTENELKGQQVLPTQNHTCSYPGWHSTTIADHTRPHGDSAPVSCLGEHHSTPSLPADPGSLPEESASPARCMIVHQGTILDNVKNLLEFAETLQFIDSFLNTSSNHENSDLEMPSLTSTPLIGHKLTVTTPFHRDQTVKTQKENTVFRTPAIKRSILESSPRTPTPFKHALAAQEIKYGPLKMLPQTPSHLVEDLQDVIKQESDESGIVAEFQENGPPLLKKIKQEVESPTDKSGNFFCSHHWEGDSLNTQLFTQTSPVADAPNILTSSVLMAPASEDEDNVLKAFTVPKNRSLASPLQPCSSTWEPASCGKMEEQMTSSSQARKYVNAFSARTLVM

| Compound | outcome | AC50 |
| --- | --- | --- |
| CC(C)C(OC(=O)c1ccccc1)C(C)(C)COC(=O)c1ccccc1 (stereo not given) | inactive | – |
| N#Cc1ccc(CC(=O)c2cccc(C(F)(F)F)c2)cc1 | inactive | – |
| O=C(Nc1ccc([N+](=O)[O-])cc1)Nc1ccc([N+](=O)[O-])cc1 (tested in a mixture with another compound) | inactive | – |
| BrCc1cccc(Oc2ccccc2)c1 | inactive | – |
| CC(=O)c1c(C)c([N+](=O)[O-])c(C(C)(C)C)c([N+](=O)[O-])c1C | inactive | – |
| CC(=O)O[C@H]1C[C@@H]2CC[C@@]1(C)C2(C)C | inactive | – |
| C[Si]1(C)O[Si](C)(C)O[Si](C)(C)O1 | inactive | – |
| Cc1occc(=O)c1OC(=O)C(C)C | inactive | – |
| C=C(C)C1CC=C(C)C(=O)C1 (stereo not given) | inactive | – |
| CC/C=C\CCOC(=O)CC | inactive | – |
| CC1(C)O[C@@H]2C[C@H]3[C@@H]4CCC5=CC(=O)C=C[C@]5(C)[C@@]4(F)[C@@H](O)C[C@]3(C)[C@]2(C(=O)CO)O1 | inactive | – |
| N[C@@H](Cc1cc(I)c(Oc2cc(I)c(O)c(I)c2)c(I)c1)C(=O)O | inactive | – |
| CC(=O)CC(=O)Nc1ccccc1 | inactive | – |
| COc1ccc(COC(C)=O)cc1 | inactive | – |
| COc1ccccc1[N+](=O)[O-] | inactive | – |
| CCCCCCCCCCCC(=O)OC[C@@H](O)[C@H]1OC[C@H](O)[C@H]1O | inactive | – |
| CC(Oc1cc(Cl)ccc1Cl)C(=O)O (stereo not given) | inactive | – |
| O=CCc1ccccc1 | inactive | – |
| C=C(CC(=O)O)C(=O)O | inactive | – |
| CC(C)CC(C)CC(O)CC(C)C (stereo not given) | inactive | – |

| Compound | outcome | AC50 |
| --- | --- | --- |
| CCCCCCC(=O)c1ccccc1 | inactive | – |
| COC(C)(C)CC(C)=O | inactive | – |
| CCCCCc1ccco1 | inactive | – |
| CCOC(=O)C(C#N)=C(c1ccccc1)c1ccccc1 | inactive | – |
| CC/C=C\CC/C=C/CO | inactive | – |
| CCCOCCO | inactive | – |
| CCCCCCOCCOCCO | inactive | – |
| CC(=O)C1(C)CC2=C(CCCC2(C)C)CC1C (stereo not given) | inactive | – |
| CN(C)C(=O)Nc1ccc(Oc2ccc(Cl)cc2)cc1 | inactive | – |
| OC[C@H]1O[C@@H](Oc2ccc(O)cc2)[C@H](O)[C@@H](O)[C@@H]1O | inactive | – |
| CCC(=O)O[C@@H]1C[C@H]2CC[C@]1(C)C2(C)C | inactive | – |
| CC(CN=Cc1ccccc1O)N=Cc1ccccc1O (stereo not given) | inactive | – |
| COC(CC(C)CCCC(C)(C)O)OC (stereo not given) | inactive | – |
| C=C(C#N)C(=O)OCC | inactive | – |
| CCCCCCCCCCCCS(=O)(=O)Cl | inactive | – |
| CSc1c(Cl)c(Cl)c(Cl)c(Cl)c1Cl | inactive | – |
| [Cl][Au]([Cl])[Cl] | inactive | – |
| Cc1cc(=O)oc2cc(N(C)C)ccc12 | inactive | – |
| c1ccc(CN(Cc2ccccc2)Cc2ccccc2)cc1 | inactive | – |
| O=C(CC(=O)c1ccccc1)c1ccccc1 | – | 100 µM (active) |
